Hits are enriched below; roughly 9.2% of the tested compounds scored in any of these assays.
Rab9 prom act: Rab9 promoter activation | Potency, µM (titrated, usually from 9.22 µM), actives largely listed as activators | actives 2.8% (n = 320,000) | Huh7 Rab9 promoter-luciferase reporter, luminescence, 24 h | AID 485297; further: nearly all actives have a fitted effect of over 60% in size
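Luciferase signal after 10 min detection reagent at ambient indicates Rab9 promoter upregulation; stably transfected Huh7 cells were treated 24 h with compound in DMSO at 37 °C, 5% CO2.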
NPC1 promoter act: activates the NPC1 promoter; AID 485313; actives 2.4% (n = 320,000); Potency, µM (doses to about 9.22 µM), most hits filed as activators; Huh7 NPC1 promoter luciferase reporter, 24 h; further: nearly all actives have a fitted effect of over 60% in size
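Readout is luciferase luminescence, reflecting NPC1 promoter activation in stably transfected Huh7 cells after 24 h compound exposure at 37 °C in reduced-serum medium with 10% FBS.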
SMN2 splice enh: increases expression of the SMN2 splice variant; actives 2.8% (n = 210,000); HEK293 SMN2-luciferase splicing reporter, luminescence, 30-36 h; Potency, µM (titrated, usually from 46.1 µM), usual class: activators; further: nearly all actives have a fitted effect of over 55% in size
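qHTS luciferase splicing reporter: luminescence rises when SMN2 exon 7 is included in transfected HEK293 cells. Compound exposure lasted 30-36 h at 37C, with 4.5 mM final sodium butyrate as control, followed by a ONE-Glo read.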
ELG1 genotox: genotoxicity induction in ELG1-luciferase HEK293T cells; Potency, µM (highest dose often 46 µM), usual class: activators; HEK293T ELG1-luciferase reporter, luminescence, 16 h; actives 1.3% (n = 330,000); further: nearly all actives have a fitted effect of over 60% in size
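Genotoxicity was scored as increased ELG1-luciferase reporter signal, measured by ONE-Glo luminescence (30 min, room temperature). Compound or vehicle exposure of the HEK293T reporter cells lasted 16 hr at 37°C.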
FLuc counter: counter-screen for miR-21 project: firefly luciferase inhibitors or activators; P08659; purified FLuc, Km substrates, luminescence inhibition; Potency, µM (highest dose often 57.5 µM), hits mostly inhibitors; actives 6.9% (n = 360,000); AID 588342; further: nearly all actives have a fitted effect of over 55% in size
Target sequence (P08659 whole entry, looked up): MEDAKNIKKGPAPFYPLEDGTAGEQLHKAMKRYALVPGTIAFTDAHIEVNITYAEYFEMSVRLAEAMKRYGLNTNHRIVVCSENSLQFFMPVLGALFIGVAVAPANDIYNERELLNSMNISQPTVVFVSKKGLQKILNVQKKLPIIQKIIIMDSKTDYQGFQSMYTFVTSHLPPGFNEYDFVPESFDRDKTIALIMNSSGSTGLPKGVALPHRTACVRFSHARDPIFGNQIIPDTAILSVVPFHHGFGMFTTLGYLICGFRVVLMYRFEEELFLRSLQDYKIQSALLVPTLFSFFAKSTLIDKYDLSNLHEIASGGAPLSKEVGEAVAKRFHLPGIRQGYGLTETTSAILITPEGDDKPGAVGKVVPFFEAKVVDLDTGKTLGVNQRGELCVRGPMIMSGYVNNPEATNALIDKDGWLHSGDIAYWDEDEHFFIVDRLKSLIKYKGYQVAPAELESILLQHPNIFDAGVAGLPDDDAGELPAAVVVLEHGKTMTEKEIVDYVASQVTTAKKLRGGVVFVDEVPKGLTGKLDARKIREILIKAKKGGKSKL
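Biochemical qHTS of compounds, final roughly 60 µM downward over six points, against 10 nM purified firefly luciferase using Km concentrations of substrates (10 uM D-luciferin, 10 uM ATP) in Tris acetate pH 7.5 buffer; luminescence output.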
ELG1 DNA repair: ELG1-dependent DNA repair inhibition; HEK293T ELG1-luciferase reporter, luminescence, 16 h; DNA damage induced by 5-fluorouridine; Potency, µM (titrated, usually from 46.1 µM), most hits filed as inhibitors; actives 2.3% (n = 330,000); AID 504467; further: nearly all actives have a fitted effect of over 55% in size
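Step one: seed 2,000 cells per well. Step two: pin-transfer compound or DMSO alongside 5-fluorouridine. Step three: incubate 16 hr, 37 °C, 5% CO2. Step four: add ONE-Glo, wait 30 min, read luminescence.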
Hits are given with their value; [ ] = remark or other dose. The call rests on the fitted dose curve; in most records, active means well fitted curve in the direction sought with a large enough effect; inconclusive means small, poorly fitted or top-dose-only effect, or another doubt; inactive means no such curve, though single readings can be large; an effect the other way counts as inactive or inconclusive.

How did O=C(O)c1ccc(NC(=O)c2cn(-c3ccccc3)nc2-c2ccccc2)cc1 do in these assays?
Rab9 prom act: inactive; NPC1 promoter act: inactive; SMN2 splice enh: inconclusive; ELG1 genotox: inactive; FLuc counter: 1.2µM; ELG1 DNA repair: inconclusive

Results for CCCc1cc(=O)oc2cc(C)cc(OCC(=O)Nc3ccc(CN4CCOCC4)cc3)c12 ?
Rab9 prom act: inactive; NPC1 promoter act: inactive; ELG1 genotox: inactive; FLuc counter: inactive; ELG1 DNA repair: 14.6µM

Results for CCOc1ccc(S(=O)(=O)Nc2cccc(-c3ccc(N4CCCCCC4)nn3)c2)cc1 ?
Rab9 prom act: inactive; NPC1 promoter act: inactive; ELG1 genotox: inconclusive; FLuc counter: 8.5µM; ELG1 DNA repair: inconclusive

Results for CCCCNc1ncnc2c1cnn2-c1ccccc1 ?
Rab9 prom act: inconclusive; NPC1 promoter act: inconclusive; SMN2 splice enh: 3.5µM; ELG1 genotox: inconclusive; FLuc counter: 5.4µM; ELG1 DNA repair: inconclusive

Results for COC(=O)c1nc2n(n1)C(c1cc(OC)ccc1OC)C=C(c1ccc(Br)cc1)N2 (stereo not given) ?
FLuc counter: inactive

What do the screens show for `Oc1oc(-c2ccco2)nc1C=Nc1ccccc1`?
Rab9 prom act: inactive; NPC1 promoter act: inactive; ELG1 genotox: inactive; FLuc counter: inactive[2.3 µM]; ELG1 DNA repair: inactive

How did CCCn1c(C)cc(=O)c2cc(NC(=O)c3ccccn3)ccc21 do in these assays?
Rab9 prom act: inactive; NPC1 promoter act: inactive; SMN2 splice enh: inactive; ELG1 genotox: inactive; FLuc counter: inactive; ELG1 DNA repair: 16µM

What do the screens show for `CC(=O)N1CCN(CC(=O)Nc2ccc([N+](=O)[O-])cc2Br)CC1`?
Rab9 prom act: inactive; NPC1 promoter act: inactive; SMN2 splice enh: inactive; ELG1 genotox: inactive; FLuc counter: inactive; ELG1 DNA repair: inactive

How did CC(=O)N1CCN(C(=O)c2cc3ccccc3o2)CC1 do in these assays?
Rab9 prom act: inactive; NPC1 promoter act: inactive; ELG1 genotox: inactive; FLuc counter: inactive; ELG1 DNA repair: inconclusive

Results for O=C(NCC1CCCO1)c1ccc(Cl)c(S(=O)(=O)Nc2ccccc2)c1 (stereo not given) ?
Rab9 prom act: inactive; NPC1 promoter act: inactive; ELG1 genotox: inactive; FLuc counter: inactive; ELG1 DNA repair: inactive

Results for CN1CCN(C(=O)CCc2nnc3ccc(N4CCC5(CC4)OCCO5)nn23)CC1 ?
Rab9 prom act: inactive; NPC1 promoter act: inactive; ELG1 genotox: inactive; FLuc counter: inactive; ELG1 DNA repair: inactive

How did CN(C)c1ccc(/C=C2\CCCc3c2nc2ccccc2c3C(=O)O)cc1 do in these assays?
Rab9 prom act: 0.89µM; NPC1 promoter act: 2.5µM; ELG1 genotox: 12µM; FLuc counter: 4.3µM; ELG1 DNA repair: inconclusive

What do the screens show for `Cc1cccc(Cn2c(SCc3ccc(C(=O)NCc4ccccc4F)cc3)nc3cccnc32)c1`?
FLuc counter: inactive

What do the screens show for `Cc1cc(C2=NNC(=Nc3ccc(S(=O)(=O)N4CCOCC4)cc3)SC2)c(C)n1C`?
Rab9 prom act: inactive; NPC1 promoter act: inactive; ELG1 genotox: inactive; FLuc counter: inactive; ELG1 DNA repair: inactive

What do the screens show for `O=C(O)c1ccc(S(=O)(=O)N(Cc2ccccc2)C2CCCCC2)cc1`?
Rab9 prom act: inactive; NPC1 promoter act: inactive; ELG1 genotox: inactive; FLuc counter: inactive; ELG1 DNA repair: inactive

How did O=C(COc1ccc(Cl)cc1Cl)c1ccc[nH]1 do in these assays?
Rab9 prom act: inconclusive; NPC1 promoter act: inconclusive; ELG1 genotox: inconclusive; FLuc counter: 16.9µM; ELG1 DNA repair: inconclusive

Results for COc1ccc(C(=O)Nc2ccnn2C2CCN(C(C)CSC)CC2)cc1 (stereo not given) ?
Rab9 prom act: inactive; NPC1 promoter act: inactive; ELG1 genotox: inactive; FLuc counter: inactive; ELG1 DNA repair: inactive

How did Cc1ccc(-c2nn(-c3ccccc3)cc2/C=C/C(=O)O)o1 do in these assays?
Rab9 prom act: inactive; NPC1 promoter act: inactive; SMN2 splice enh: inactive; ELG1 genotox: inactive; FLuc counter: 24µM; ELG1 DNA repair: inconclusive

Screening data deposited in PubChem BioAssay by National Center for Advancing Translational Sciences (NCATS).
